# Source: PubChem BioAssay (NCI)
# The panel holds about 79,000 compounds, 15% with a hit somewhere; the sample as a whole holds those more often. Unmarked numbers belong to inactive results. Activity calls are given as the source filed them. Cut-off read from the data, not from the text of the source: active = growth inhibition above about 70%; inactive = the rest.
# Assays:
# [1] = NCI Yeast Anticancer Drug Screen. Data for the rad50 strain (AID 155);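 note: 0% = growth of vehicle-only cultures of the same strain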; settings: S. cerevisiae rad50 strain growth inhibition, stronger effect = higher value
# Procedure, shortened: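 Inhibition values express reduced yeast growth in compound-treated cultures relative to vehicle-treated controls.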
# [2] = NCI Yeast Anticancer Drug Screen. Data for the mec2-1 strain (AID 157); settings: S. cerevisiae mec2-1 strain, stronger effect = higher value
# Procedure, shortened: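 Readout is yeast growth inhibition, normalised to vehicle-treated controls, in the mec2-1 strain exposed to compound.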
# [3] = NCI Yeast Anticancer Drug Screen. Data for the sgs1 mgt1 strain (AID 161);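 note: 0% = growth of cultures given vehicle only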; settings: S. cerevisiae sgs1 mgt1 strain, stronger effect = higher value
# Procedure, shortened: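 Compounds are added to genetically altered yeast, and growth is compared with cultures given vehicle alone to give percent inhibition.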
# [4] = NCI Yeast Anticancer Drug Screen. Data for the cln2 rad14 strain (AID 165);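 note: 0% = growth equal to vehicle treated cultures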; settings: S. cerevisiae cln2 rad14 strain, stronger effect = higher value
# Procedure, shortened: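 Relative to vehicle controls, growth inhibition of compound-treated cln2 rad14 yeast was recorded.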
# [5] = NCI Yeast Anticancer Drug Screen. Data for the bub3 strain (AID 167); settings: S. cerevisiae bub3 mutant strain, stronger effect = higher value
# Procedure, shortened: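 Steps: expose the mutant yeast strain to compound; grow alongside vehicle-treated cultures; measure growth; express inhibition against the vehicle cultures.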
# [6] = NCI Yeast Anticancer Drug Screen. Data for the mlh1 rad18 strain (AID 175); settings: S. cerevisiae mlh1 rad18 strain growth inhibition, stronger effect = higher value
# Procedure, shortened: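 Test agents were incubated with a yeast strain of defined genotype (DNA damage repair defect). Inhibition of growth was derived by comparison with vehicle-exposed cultures.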
# [7] = at 5.0 µM (retest, dose inferred, filed as 0.5)
# [8] = at 50.0 µM (retest, dose inferred, filed as 5.0)
Structure (SMILES),"growth inhibition [1, 7] [%]","growth inhibition [1, 8]",growth inhibition ([1]; at 50.0 µM),"growth inhibition [2, 7] [%]","growth inhibition [2, 8]",growth inhibition ([2]; at 50.0 µM),"growth inhibition [3, 7] [%]","growth inhibition [3, 8]",growth inhibition ([3]; at 50.0 µM),"growth inhibition [4, 7] [%]","growth inhibition [4, 8]",growth inhibition ([4]; at 50.0 µM),"growth inhibition [5, 7] [%]","growth inhibition [5, 8]",growth inhibition ([5]; at 50.0 µM),"growth inhibition [6, 7] [%]","growth inhibition [6, 8]",growth inhibition ([6]; at 50.0 µM)
O=S1(=O)CC=C1c1ccccc1,8,78% (active),96.3% (active),8,92% (active),96.5% (active),7,89% (active),94.8% (active),5,61%,73.8% (active),2,84% (active),95.2% (active),2,92% (active),97.7% (active)
Clc1ccc2ns[s+]c2c1,8,78% (active),73.7% (active),13,93% (active),48.1%,12,86% (active),80.6% (active),21,49%,47.8%,26,96% (active),72.3% (active),17,85% (active),-27.7%
Cn1cnc2[nH]c(Cl)nc(=S)c21,-1,2%,1.05%,3,0%,-8.25%,-1,0%,-0.65%,-6,0%,81.1% (active),-1,-4%,11.9%,-2,0%,15.6%
O=C(CCCCCCCCCCc1ccccc1)c1ccc(Cl)cc1,7,76% (active),83.7% (active),5,79% (active),42.6%,17,89% (active),93.7% (active),15,61%,70.8% (active),13,72% (active),94.8% (active),16,80% (active),70.6% (active)
CNC(=O)OC1/C(C)=C\C(C)C(O)C(OC)CC(C)CC2=C(OC)C(=O)C=C(C2=O)N(C)C(=O)/C(C)=C/C=C\C1OC (configuration not stated),-24,25%,65%,-28,70% (active),83.8% (active),-22,39%,65.8%,8,68%,50%,9,80% (active),73.6% (active),-3,68%,51%
CCCCc1c2c(nc3c1CCC/C3=C\c1ccccc1)C(=O)C(CN(C)C)CC2 (configuration not stated),16,96% (active),86.3% (active),10,97% (active),89.1% (active),29,97% (active),86.5% (active),11,96% (active),86.8% (active),13,95% (active),84.5% (active),11,96% (active),84.5% (active)
O=C1NC(Cc2ccccc2)C(=O)O1 (configuration not stated),0,-6%,-2.1%,-2,-3%,3.35%,-3,13%,11.1%,-11,6%,-13.8%,-1,-2%,43.9%,-1,-6%,4.25%
Cc1cc(O)c(NCCN(C)C)c2c(=O)c3ccccc3sc12,18,97% (active),98.5% (active),7,97% (active),99.1% (active),8,98% (active),98.8% (active),12,97% (active),97.8% (active),6,94% (active),98% (active),5,97% (active),98.7% (active)
CCCN(CCC)C(=O)c1nc(N)nc(-c2ccc(OC)cc2)c1-c1ccc(OC)cc1,9,9%,-23.6%,-1,-1%,-30.1%,-6,-6%,29.4%,0,0%,2.55%,-10,-10%,-21.4%,-9,-9%,-42%
